This is part of a sample that, as a whole, favours compounds with a hit. Of some 83,000 tested, about 20% had one in any assay.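 Cells were grown in 96-well plates and exposed to the test compound at a single concentration for 48 hours; results are reported as percent growth, with values below 10 considered active.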 A number with no mark means an inactive call. The source made the active and inactive calls.
tested on: MDA-MB-231 breast; assay: NCI-60 one-dose screen, 48 h (100 = growth as untreated, 0 = no growth, -100 = all killed); conditions: 10 µM unless noted

SMILES	growth
C=C1C(=O)O[C@H]2[C@H]1CC/C(COC(=O)NCc1[nH]nc3ccccc13)=C\CC[C@@]1(C)O[C@@H]21	49.1%
CC(=O)Oc1c(Cl)c(Cl)c(Cl)c(Cl)c1Cl	86.3%
CC(=O)Nc1c(Br)cc2c(c1Br)Cc1cc(Br)ccc1-2	51.1%
Cc1ccc(C(CN(C)C)C(=O)c2ccccc2)cc1 (stereo not given)	25.4%
CCOC(=O)C(CCCCC(NC(C)=O)(C(=O)OCC)C(=O)OCC)(NC(C)=O)C(=O)OCC	111%
O=[N+]([O-])c1ccc(SSc2ccc([N+](=O)[O-])cc2Cl)c(Cl)c1	78.2%
COc1cc(/C=C2\CN(C(=O)OC(C)(C)C)C/C(=C\c3ccc(O)c(OC)c3)C2=O)ccc1O	86.1%
O=S1(=O)NCCN1CCNc1nccc(-c2c(-c3cccc(O)c3)nc3sccn23)n1	86.8%
CNCCCn1c2c(c3ccc(Cl)cc3c1=O)C(=O)c1cc(OC)cnc1-2	77.3%
O=C(/C=C/c1ccccc1)c1c[nH]c2ccccc2c1=O	-1.53% (active)
N=C(N)c1ccc(-c2ccc(-c3ccco3)o2)cc1F	9.14% (active)
C[C@@H]1N=C(c2ccc3ccccc3c2)Nc2nc3ccccn3c2C1=O	52.5%
COc1ccc2[nH]cc(C3(c4c[nH]c5ccc(OC)cc45)C(=O)Nc4ccc(F)cc43)c2c1	101%
CC(=O)Nc1ccc(/C=N/N2CCCCCC2)cc1	74.7%
COc1cc(-c2nn(C(=O)NCCN3CCN(C)CC3)cc2-c2ccncc2)ccc1Cl	70.5%

From PubChem BioAssay (NCI)
